Results: the supplement of paper PMC11732987, “Enantioselective OTUD7B fragment discovery through chemoproteomics screening and high-throughput optimisation” (Communications Chemistry, 2025)

What was measured:
Experiment in all cases: log2 ratio of Biotin-Ahx-Ub-VS probe labelling (fragment/DMSO); higher = less target engagement (more negative = stronger competition), active = hit call of the paper (q ≤ 0.05, log2 ratio ≤ -1)
Settings in all cases: compound concentration: 200 uM; treatment time: 3 h
[1] = target: T1, ALG13 (UniProt Q9NP73)
T1 sequence (whole entry): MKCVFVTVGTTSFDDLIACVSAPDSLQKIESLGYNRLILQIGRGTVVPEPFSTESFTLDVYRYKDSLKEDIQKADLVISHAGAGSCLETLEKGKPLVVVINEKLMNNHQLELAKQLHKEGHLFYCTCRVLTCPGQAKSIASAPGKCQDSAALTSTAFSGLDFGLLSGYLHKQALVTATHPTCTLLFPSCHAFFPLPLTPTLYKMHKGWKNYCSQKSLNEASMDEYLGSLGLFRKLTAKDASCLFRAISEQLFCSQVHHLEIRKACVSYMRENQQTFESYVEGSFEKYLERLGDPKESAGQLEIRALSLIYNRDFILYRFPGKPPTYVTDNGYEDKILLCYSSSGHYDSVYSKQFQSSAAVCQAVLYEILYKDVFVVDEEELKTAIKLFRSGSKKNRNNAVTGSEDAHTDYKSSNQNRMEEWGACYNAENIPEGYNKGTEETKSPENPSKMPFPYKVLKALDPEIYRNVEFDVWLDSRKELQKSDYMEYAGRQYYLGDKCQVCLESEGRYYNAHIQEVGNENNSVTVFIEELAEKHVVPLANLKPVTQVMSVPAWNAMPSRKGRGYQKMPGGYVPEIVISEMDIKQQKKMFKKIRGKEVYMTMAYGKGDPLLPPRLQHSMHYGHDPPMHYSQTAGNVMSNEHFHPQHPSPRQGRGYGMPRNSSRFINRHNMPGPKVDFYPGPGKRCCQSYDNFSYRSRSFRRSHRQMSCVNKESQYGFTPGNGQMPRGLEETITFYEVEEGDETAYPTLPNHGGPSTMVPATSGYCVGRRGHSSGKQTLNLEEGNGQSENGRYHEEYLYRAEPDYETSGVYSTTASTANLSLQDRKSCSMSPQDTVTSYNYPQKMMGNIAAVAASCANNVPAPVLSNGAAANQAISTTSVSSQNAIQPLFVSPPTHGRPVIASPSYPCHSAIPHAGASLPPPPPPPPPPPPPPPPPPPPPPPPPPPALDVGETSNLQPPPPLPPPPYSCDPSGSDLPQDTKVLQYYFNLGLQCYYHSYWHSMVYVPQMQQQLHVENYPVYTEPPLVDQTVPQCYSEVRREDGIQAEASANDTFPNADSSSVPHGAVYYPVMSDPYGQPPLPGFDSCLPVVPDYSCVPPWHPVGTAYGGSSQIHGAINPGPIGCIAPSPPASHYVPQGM
Method in brief: (§1)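 Average log2 ratios of fragment over vehicle were obtained by unpaired t-test from global-median-normalised Spectronaut label-free quantities. Proteins with ≥2 unique peptides were included. HEK293T lysate (495 µg per sample) was treated in triplicate with fragment at 200 µM or vehicle for 3 h, then with Biotin-Ahx-Ub-VS at 0.5 µM final for 1 h, and labelled DUBs were NeutrAvidin-enriched and run by diaPASEF LC-MS/MS.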

[2] = target: ATXN3 (UniProt P54252)
Method in brief: as §1

[3] = target: T2, BAP1 (UniProt Q92560)
T2 sequence (whole entry): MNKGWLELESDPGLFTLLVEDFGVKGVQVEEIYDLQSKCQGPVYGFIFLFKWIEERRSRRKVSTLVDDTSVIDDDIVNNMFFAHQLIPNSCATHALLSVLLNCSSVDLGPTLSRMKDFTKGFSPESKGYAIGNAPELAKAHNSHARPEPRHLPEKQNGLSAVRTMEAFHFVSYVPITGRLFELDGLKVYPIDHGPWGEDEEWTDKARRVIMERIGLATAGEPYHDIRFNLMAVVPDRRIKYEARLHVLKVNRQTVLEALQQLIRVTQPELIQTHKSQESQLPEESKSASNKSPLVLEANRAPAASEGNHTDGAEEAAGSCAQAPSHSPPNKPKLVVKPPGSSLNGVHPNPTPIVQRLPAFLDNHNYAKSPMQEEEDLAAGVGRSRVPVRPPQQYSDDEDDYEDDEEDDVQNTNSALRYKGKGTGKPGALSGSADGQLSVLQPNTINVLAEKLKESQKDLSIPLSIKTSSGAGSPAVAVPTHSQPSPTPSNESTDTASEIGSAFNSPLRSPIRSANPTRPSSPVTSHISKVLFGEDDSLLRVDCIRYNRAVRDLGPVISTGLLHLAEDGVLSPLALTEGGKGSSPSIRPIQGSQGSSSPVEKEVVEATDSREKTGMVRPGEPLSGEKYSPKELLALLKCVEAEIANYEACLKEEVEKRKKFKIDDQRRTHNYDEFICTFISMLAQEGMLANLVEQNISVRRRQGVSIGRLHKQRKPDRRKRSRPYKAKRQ
Method in brief: as §1

[4] = target: EIF3F (UniProt O00303)
Method in brief: as §1

[5] = target: EIF3H (UniProt O15372)
Method in brief: as §1

[6] = target: T3, FAM105A (UniProt Q9NUU6)
T3 sequence (whole entry): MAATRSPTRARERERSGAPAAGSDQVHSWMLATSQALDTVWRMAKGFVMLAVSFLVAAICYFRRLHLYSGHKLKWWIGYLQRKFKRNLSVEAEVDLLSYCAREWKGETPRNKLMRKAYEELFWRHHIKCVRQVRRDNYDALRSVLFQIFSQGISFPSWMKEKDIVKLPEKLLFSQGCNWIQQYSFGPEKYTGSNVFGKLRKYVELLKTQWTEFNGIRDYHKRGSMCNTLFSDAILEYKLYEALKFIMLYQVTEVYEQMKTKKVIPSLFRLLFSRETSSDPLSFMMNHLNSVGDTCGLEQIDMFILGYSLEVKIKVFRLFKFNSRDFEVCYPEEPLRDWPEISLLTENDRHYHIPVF
Method in brief: as §1

[7] = target: OTUB1 (UniProt Q96FW1)
Method in brief: as §1

[8] = target: T4, OTUD4 (UniProt Q01804)
T4 sequence (whole entry): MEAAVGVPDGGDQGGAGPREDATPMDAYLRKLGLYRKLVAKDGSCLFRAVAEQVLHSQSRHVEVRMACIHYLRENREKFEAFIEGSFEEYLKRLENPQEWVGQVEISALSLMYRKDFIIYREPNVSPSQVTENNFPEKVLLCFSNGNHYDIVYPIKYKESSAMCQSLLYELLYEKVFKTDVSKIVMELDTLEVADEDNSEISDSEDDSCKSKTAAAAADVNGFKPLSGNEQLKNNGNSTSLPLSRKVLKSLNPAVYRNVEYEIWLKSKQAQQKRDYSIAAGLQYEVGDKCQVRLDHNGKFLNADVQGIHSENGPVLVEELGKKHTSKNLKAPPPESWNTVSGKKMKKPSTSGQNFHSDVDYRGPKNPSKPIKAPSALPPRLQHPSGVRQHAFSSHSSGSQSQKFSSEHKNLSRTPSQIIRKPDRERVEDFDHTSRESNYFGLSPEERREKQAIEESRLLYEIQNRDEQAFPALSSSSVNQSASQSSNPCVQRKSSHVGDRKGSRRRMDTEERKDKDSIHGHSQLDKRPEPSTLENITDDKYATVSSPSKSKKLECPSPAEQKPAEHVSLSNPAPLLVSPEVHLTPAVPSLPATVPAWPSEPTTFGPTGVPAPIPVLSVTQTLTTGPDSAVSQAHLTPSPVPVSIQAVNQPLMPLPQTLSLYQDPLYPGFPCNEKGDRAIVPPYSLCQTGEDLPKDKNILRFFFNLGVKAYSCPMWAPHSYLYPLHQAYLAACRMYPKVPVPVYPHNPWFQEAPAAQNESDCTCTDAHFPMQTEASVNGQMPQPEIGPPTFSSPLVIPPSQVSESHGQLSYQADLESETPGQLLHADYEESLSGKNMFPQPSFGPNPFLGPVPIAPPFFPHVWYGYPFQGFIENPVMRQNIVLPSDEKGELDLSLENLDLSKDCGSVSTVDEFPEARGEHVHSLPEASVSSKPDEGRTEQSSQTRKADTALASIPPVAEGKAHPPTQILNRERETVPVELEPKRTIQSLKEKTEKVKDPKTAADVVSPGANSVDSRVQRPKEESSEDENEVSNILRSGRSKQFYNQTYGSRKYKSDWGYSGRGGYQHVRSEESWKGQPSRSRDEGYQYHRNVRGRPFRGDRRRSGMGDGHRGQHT
Method in brief: as §1

[9] = target: T5, OTUD5 (UniProt Q96G74)
T5 sequence (whole entry): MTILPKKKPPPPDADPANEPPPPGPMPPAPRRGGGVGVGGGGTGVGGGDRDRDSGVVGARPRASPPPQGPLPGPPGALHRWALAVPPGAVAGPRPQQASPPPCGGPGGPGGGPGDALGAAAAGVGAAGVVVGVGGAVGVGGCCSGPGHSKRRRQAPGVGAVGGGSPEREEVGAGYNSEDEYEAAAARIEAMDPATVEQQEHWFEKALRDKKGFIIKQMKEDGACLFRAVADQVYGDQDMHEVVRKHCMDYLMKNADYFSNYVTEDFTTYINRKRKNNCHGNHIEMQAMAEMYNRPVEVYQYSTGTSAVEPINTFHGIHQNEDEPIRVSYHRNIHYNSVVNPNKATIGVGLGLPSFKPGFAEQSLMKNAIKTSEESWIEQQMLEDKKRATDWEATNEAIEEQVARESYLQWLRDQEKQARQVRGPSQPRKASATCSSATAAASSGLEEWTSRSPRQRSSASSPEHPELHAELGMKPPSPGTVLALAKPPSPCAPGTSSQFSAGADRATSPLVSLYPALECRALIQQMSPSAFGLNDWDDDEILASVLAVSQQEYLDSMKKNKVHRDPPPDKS
Method in brief: as §1

Measured: log2 ratio of Biotin-Ahx-Ub-VS probe labelling

Sequence of ATXN3 (P54252 whole entry): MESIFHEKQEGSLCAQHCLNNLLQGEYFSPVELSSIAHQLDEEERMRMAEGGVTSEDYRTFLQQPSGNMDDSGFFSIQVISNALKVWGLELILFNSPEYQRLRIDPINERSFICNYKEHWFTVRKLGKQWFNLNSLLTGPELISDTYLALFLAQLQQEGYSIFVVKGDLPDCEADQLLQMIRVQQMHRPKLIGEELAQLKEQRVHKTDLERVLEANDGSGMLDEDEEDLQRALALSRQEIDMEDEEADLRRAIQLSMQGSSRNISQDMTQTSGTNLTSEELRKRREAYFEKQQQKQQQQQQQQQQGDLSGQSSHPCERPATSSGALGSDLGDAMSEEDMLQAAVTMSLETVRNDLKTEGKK
Sequence of EIF3F (O00303 whole entry): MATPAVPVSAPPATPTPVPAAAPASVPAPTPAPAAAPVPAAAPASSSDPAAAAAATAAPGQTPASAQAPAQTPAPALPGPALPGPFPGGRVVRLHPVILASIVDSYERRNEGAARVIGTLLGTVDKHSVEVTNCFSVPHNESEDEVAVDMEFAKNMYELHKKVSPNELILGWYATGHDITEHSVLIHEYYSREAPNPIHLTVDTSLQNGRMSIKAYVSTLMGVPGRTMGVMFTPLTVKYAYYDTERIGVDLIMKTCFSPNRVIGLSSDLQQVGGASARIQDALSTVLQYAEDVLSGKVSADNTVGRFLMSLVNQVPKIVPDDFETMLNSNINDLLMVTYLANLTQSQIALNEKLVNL
Sequence of EIF3H (O15372 whole entry): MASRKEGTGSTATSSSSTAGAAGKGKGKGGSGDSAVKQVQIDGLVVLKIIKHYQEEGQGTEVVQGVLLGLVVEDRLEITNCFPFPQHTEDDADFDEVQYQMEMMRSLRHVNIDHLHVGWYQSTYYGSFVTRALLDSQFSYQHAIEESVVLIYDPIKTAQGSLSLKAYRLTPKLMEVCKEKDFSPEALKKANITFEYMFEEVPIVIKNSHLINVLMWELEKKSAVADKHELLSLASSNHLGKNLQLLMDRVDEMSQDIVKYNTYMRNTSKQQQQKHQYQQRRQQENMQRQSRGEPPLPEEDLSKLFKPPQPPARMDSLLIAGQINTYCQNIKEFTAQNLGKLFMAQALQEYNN
Sequence of OTUB1 (Q96FW1 whole entry): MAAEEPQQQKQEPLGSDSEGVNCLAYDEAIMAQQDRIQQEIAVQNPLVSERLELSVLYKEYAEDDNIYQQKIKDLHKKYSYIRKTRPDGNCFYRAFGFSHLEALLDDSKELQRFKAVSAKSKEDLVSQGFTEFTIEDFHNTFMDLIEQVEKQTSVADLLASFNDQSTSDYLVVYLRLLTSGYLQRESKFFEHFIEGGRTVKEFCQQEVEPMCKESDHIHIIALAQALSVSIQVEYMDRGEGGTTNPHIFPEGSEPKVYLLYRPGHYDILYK

O=C(CCl)NC1CCN(C(=O)C2CCCCC2)CC1
active: [3] -1.71
inactive: [1] -0.358 | [2] -0.103 | [4] -0.569 | [5] 0.155 | [6] -0.0528 | [7] -0.0801 | [8] 0.0192 | [9] -0.0926
